This is a sample that favours compounds with a hit; in the whole collection about 18% have one here.
TDP1 block = TDP1 (human) enzyme inhibition; Q9NUW8; Potency, µM (series often up to 130 µM), for inactives: at the highest dose activity change, negative = inhibition, actives largely listed as inhibitors; AID 485290; recombinant TDP1, AlphaScreen DNA substrate cleavage; 350,000 tested, 0.28% active; also: potency is read from the fitted curve at half-maximal effect; nearly all actives have a fitted effect of over 40% in size
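Compounds were preincubated with Tdp1 (1 nM final) for 15 min at room temperature before substrate (15 nM final) started a 5 min reaction; beads (10 ug/ml final) were then added for 10 min before AlphaScreen detection.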
IL1B secr inh = inflammasome signaling inhibition, IL-1 beta readout; THP-1 LPS/ATP IL-1B secretion, AlphaLISA, 16 h; hits give low values; activity change, % at 57.5 µM; 360,000 tested, 4.7% active; in the data active = activity change below about -50%; inconclusive = mostly about -30% to -49%
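THP-1 cells pretreated 1 hr with compounds (up to 57.5 uM final), then stimulated with LPS (250 ng/mL final) plus ATP (1.25 mM final); secreted IL-1B measured by AlphaLISA after 16 hr, decreased signal indicating inhibition.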
TDP1 cell CPT = growth inhibition of DT40 Tdp1-/-;hTDP1 cells with camptothecin (screen for TDP1 inhibitors). 420,000 tested, 12% active. Potency, µM (titrated, usually from 46.2 µM), for inactives: top-dose activity change, negative = growth inhibition, hits mostly inhibitors. chicken DT40 Tdp1-/-;hTDP1 cells + 20 nM CPT, ATP luminescence, 48 h; also: potency is read from the fitted curve at half-maximal effect; nearly all actives have a fitted effect of over 55% in size
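Cell growth measured by CellTiter-Glo luminescence after a minimum 48 h, 37 C compound exposure with 20 nM CPT in Tdp1-knockout DT40 cells stably expressing hTDP1, seeded 400/well; qHTS titration format.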
Six1-Eya2 blk = inhibitors of human Six1/Eya2 interaction; AlphaScreen GST-Six1/His-Eya2 binding, biochemical; hits give low values; AID 651725; activity change, % (test concentration not listed); Q15475+O00167; 360,000 tested, 0.56% active; in the data active = activity change below about -65%; inconclusive = mostly about -30% to -63%
Target sequence (O00167 whole entry, looked up): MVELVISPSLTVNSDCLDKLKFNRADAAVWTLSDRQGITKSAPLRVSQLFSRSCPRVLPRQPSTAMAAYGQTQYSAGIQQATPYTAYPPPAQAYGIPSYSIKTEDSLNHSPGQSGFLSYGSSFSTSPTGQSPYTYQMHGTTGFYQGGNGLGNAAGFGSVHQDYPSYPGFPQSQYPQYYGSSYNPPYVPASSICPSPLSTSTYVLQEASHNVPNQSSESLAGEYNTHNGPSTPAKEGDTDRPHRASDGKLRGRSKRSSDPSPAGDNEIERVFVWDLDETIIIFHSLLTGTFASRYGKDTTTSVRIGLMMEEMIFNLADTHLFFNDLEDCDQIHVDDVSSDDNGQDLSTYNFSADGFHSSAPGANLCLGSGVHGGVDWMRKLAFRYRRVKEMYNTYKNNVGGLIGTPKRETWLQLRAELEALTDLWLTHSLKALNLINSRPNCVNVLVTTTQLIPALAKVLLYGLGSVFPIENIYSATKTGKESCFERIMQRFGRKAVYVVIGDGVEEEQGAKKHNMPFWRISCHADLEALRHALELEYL
Target sequence (Q15475 whole entry, looked up): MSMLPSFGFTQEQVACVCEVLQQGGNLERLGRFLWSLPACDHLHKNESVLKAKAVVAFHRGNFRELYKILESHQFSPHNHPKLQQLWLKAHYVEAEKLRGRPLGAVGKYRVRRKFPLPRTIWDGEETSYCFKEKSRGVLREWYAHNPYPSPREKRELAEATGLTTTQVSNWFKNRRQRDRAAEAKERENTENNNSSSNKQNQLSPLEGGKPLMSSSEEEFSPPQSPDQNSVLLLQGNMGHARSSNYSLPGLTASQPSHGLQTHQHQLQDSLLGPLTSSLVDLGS
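Homogeneous AlphaScreen proximity assay pairing GST-Six1 with His-tagged Eya2 (added as 5X mix: 250 nM and 500 nM) in 50 mM Tris pH 8.0, 300 mM NaCl, 1 mM TCEP. Glutathione donor and nickel acceptor beads; 1 h, 37 °C, dark.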
TDP1 cell noCPT = qHTS for Inhibitors of human tyrosyl-DNA phosphodiesterase 1 (TDP1): qHTS in cells in absence of CPT; AID 686978, 2013; DT40 Tdp1-/- hTDP1 cells, no CPT, ATP luminescence, 48 h; Potency, µM (doses to about 46.2 µM), for the others: at the top dose activity change, negative = growth inhibition, usual class: inhibitors; 420,000 tested, 15% active; also: potency is read from the fitted curve at half-maximal effect; nearly all actives have a fitted effect of over 55% in size
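A cellular qHTS used chicken DT40 cells lacking endogenous Tdp1 but carrying stably transfected human TDP1. Compounds were applied without camptothecin, and cell growth kinetics were judged by ATP-dependent luminescence after ≥48 hr.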
CtBP-E1A inh = blocks the CtBP interaction with E1A; AlphaScreen GST-E1A/His-CtBP binding, 1536-well; hits give low values; 340,000 tested, 0.49% active; activity change, % (test concentration not listed); in the data active = activity change below about -65%; inconclusive = mostly about -30% to -63%
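GST-E1A and His-tagged CtBP (125 nM each as 5X stock) were preincubated with pin-transferred compound for 2 h at 37 °C in the dark, then glutathione donor and nickel acceptor beads were added for 1 h before AlphaScreen reading.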
Active calls of the source: *; i = inactive; u = inconclusive; x = not tested or not shown; ! = not confirmed by another sample; [ ] = dose if it differs, or a comment. Unless noted, calls follow the shape of the dose curve; as a rule, active = well fitted curve in the direction sought with a large enough effect; inconclusive = small, poorly fitted or top-dose-only effect, or another doubt; inactive = no such curve, though single readings can be large; an effect the other way counts as inactive or inconclusive. % is scaled to controls: 0 for no effect and ±100 for the full control effect.

SMILES | TDP1 block | IL1B secr inh | TDP1 cell CPT | Six1-Eya2 blk | TDP1 cell noCPT | CtBP-E1A inh
COc1ccc(N(CC(=O)N2CCN(c3cc(C)ccc3C)CC2)S(=O)(=O)c2c(C)noc2C)cc1 | 6% | 0 | 23µM* | 0 | 13µM* | -7
CCCc1cc(=O)oc2c3c(cc(OCC(=O)NCc4ccncc4)c12)OC(C)(C)CC3 | x | u | 6.5µM* | 2 | 21µM* | 1
C/C(=C(/CCO)SSCC1CCCO1)N(C=O)Cc1cnc(C)nc1N (centres undefined) | x | 9 | 21µM*! | 0 | 21µM* | 5
CCc1nc2c(OCc3cc(Cl)cc(Cl)c3)cccn2c1N(C)C(=O)Nc1ccccc1OC | x | 0 | 23µM* | -18 | u | u
O=c1/c(=C\c2ccc(O)cc2)sc2n1C(c1ccccc1)C(c1ccccc1)=NN=2 (centres undefined) | 7% | -65* | u | -23 | u | -15
Cc1ccc(N(CCC#N)C(=O)CCl)cc1C | 0% | -98* | u | 9 | 7.3µM* | 2
Cc1cc(/C=C(\C#N)C(=O)Nc2ccccc2F)c(C)[nH]1 | 4% | -4 | 5% | 5 | 6% | 11
COC(=O)[C@@]1(C)[C@H]2C(=O)N(Cc3ccccc3)C(=O)[C@H]2[C@H]2CN=C(SCC(=O)c3ccccc3)N21 | 1%[56.1 µM] | -1 | u | 2 | u | 7
Cn1c(=O)c2c(ncn2CCC(=O)N/N=C/c2ccncc2)n(C)c1=O | 3% | x | 8% | -1 | -9% | 1
CC(C(=O)O)C1CCC2C3CC=C4CC(O)CC[C@@]4(C)C3CC[C@]12C (some centres undefined) | 6% | x | 2% | x | 0% | x
Cc1cc(CSCc2ccc(Cl)cc2)no1 | x | -21 | 2% | 18 | -3% | 7
COC(=O)c1ccc(C(NC(=O)OCc2ccccc2)/C(=C/[C@@H](C)C(=O)NCc2cc(C)on2)c2cccnc2)cc1 (some centres undefined) | 4% | x | x | x | x | x
C#CCOCCOCCOCCNc1nc(N2CCN(C(=O)[C@H]([C@@H](C)O)n3cc(CCCCN)nn3)CC2)nc(N2CCN(C(=O)[C@H]([C@@H](C)CC)n3cc(CCCCN)nn3)CC2)n1 | -5% | 18 | -2% | 1 | 1% | x
Cc1cccc2c1c1ccc3c(c1n2C)C(=O)C=CC3=O | 6% | 10 | 0.46µM* | -13 | 0.41µM* | x
COC(=O)COc1ccc2c(=O)c(-c3ccccc3)coc2c1 | -3% | -17 | 3% | 4 | -9% | 12
N#Cc1c(-c2ccccc2)cc(-c2ccc(O)cc2)nc1N | x | -2 | u | -25 | u | u
CN(C)c1nnnn1-c1ccc(Oc2ccccc2)cc1 | 1% | 0 | u | 7 | u | 6
COc1ccc(NC(=O)CN2C(=O)NC3(CCCC3)C2=O)cc1OC | 4% | -5 | -11% | 7 | 23% | 1
CCCN(CCC)C(=O)Cc1coc2ccc3ccccc3c12 | 2% | -2 | u | -1 | 18µM* | 2
CC(C)(C)Nc1nc(Cl)nc(Nc2ccccc2)n1 | 1% | -65* | u | -4 | u | 3
N#CC(c1ccccc1O)N1N=C(c2ccccc2)CC1c1ccccc1 (centres undefined) | 1% | 10 | 18µM* | 12 | 10µM* | -8
Cc1cc(NCc2cccnc2)nc(N)n1 | x | -8 | -2% | 5 | 21% | 5
Cc1ccccc1/C=C\c1nc2ccccc2c(=O)[nH]1 | -19% | 0 | 26µM* | 4 | 16µM* | -8
CCC(C)Sc1ccc([C@@H]2[C@H]3C(=O)N(C)C(=O)[C@H]3[C@]3(C(=O)OC)CCCN23)cc1 (some centres undefined) | 4% | 28 | u | 6 | 15µM* | -11
N#CC1=C(S)N(c2ccc(F)cc2)C(c2cccs2)NC1=O (centres undefined) | 3% | 13 | 8.2µM* | 0 | u | 6
SMILES | TDP1 block | IL1B secr inh | TDP1 cell CPT | Six1-Eya2 blk | TDP1 cell noCPT | CtBP-E1A inh
O=C(N/N=C/c1ccc(O)c(O)c1)c1cccc(S(=O)(=O)N2CCCCC2)c1 | 2% | 30 | u | -9 | -20% | -17
CCOc1ccccc1NC(=O)c1cccc(S(=O)(=O)N(Cc2ccccc2)c2ccccc2OC)c1 | 1% | i | 21µM* | -2 | 16µM* | -17
Cc1ccc(S(=O)(=O)N2CCC(NC(=O)c3cccnc3)CC2)cc1Cl | x | -4 | 2% | 5 | -15% | -9
O=C1N[C@H](Cc2ccccc2)COC(=O)[C@@H](Cc2ccc(F)cc2)C/C=C\C[C@H]1CC(=O)N(CCO)Cc1ccccc1 | 0% | -59* | u | -3 | 26µM* | 0
Cc1cccc(C)c1OCC(=O)Nc1cccc(S(=O)(=O)N2CCCC2)c1 | -1% | -25 | u | -10 | 13µM* | -8
CN(c1ccccc1)S(=O)(=O)c1cccc(NC(=O)c2cc3ccccc3oc2=O)c1 | -4% | 21 | u | 13 | u | 0
C[C@]12CC[C@H](O)CC1=CCC1C2CC[C@@]2(C)C1CC[C@@H]2NCc1ccccc1 (some centres undefined) | x | 17 | 21µM* | 0 | 21µM* | -1
COc1ccccc1CN(CC(=O)NCc1ccco1)C(=O)CNS(=O)(=O)c1ccc(C)cc1 | 6% | -15 | -26% | 11 | -18% | -3
Cc1cc(C)c(O)c(-c2cc(C(=O)NCc3ccccc3)[nH]n2)c1 | 4% | u | 18µM* | -12 | u | -2
NCC(O)c1ccc(O)c(O)c1 (centres undefined) | u | 17 | 3% | -2 | 11% | 0
C/C1=C\CCC2C(/C=C(\C)CC1)OC(=O)C2CN1CCCCC1 (centres undefined) | x | x | 10µM* | 10 | u | -25
CC(NS(=O)(=O)c1ccc(OCC(=O)NCc2ccncc2)cc1)c1ccccc1 (centres undefined) | -3% | 32 | 4% | 1 | 9% | -4
CC1=C(C(=O)N(C(C)C)C(C)C)CC(CC(=O)NCC2CCCCC2)C(=O)N1Cc1ccc(C(C)(C)C)cc1 (centres undefined) | x | x | 19µM* | x | 19µM* | x
COc1ccc(Cn2c(C(=O)O)c(CNCC(C)c3ccccc3)c3ccc(OC)cc32)cc1 (centres undefined) | 5% | x | u | x | 23µM* | x
COc1ccc2c(C)nc(Nc3nc(C)c(C)c(=O)[nH]3)nc2c1 | 5% | -100* | 4.6µM* | -15 | 2.9µM* | -10
